PubChem BioAssay
Values joined by “and” are separate entries in the source; they are usually repeats but may differ in a detail not shown here. Identical values can stand only once. Active and inactive are the calls of the source.

Assays:
[1] = test system: Plasmodium falciparum Sir2 (PF13_0152, Sir2A); assay: pfSir2 binders on small-molecule microarrays, primary screen, biochemical, small-molecule microarray, 635 nm fluorescence (AID 1098); conditions: small-molecule microarray binding, fluorescence 635 nm; higher = more signal;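 further: score merges spot fluorescence intensity with its signal-to-noise ratio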
[2] = small-molecule microarray binders of probe aDKK1, primary screen, biochemical, biotinylated probe, 635/667 nm fluorescence (AID 1099); conditions: higher = more signal;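 further: score merges 667nm spot fluorescence with signal to noise across triplicate slides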
[3] = small-molecule microarray binders of probe aCHRDL2, primary screen, biochemical, biotinylated probe, 635/667 nm fluorescence (AID 1100); conditions: higher = more signal
[4] = splicing luciferase reporter signal modulators, primary screen, spliceosome inhibition project, cell-based, HEK293, splice +/- reporter (AID 1101); conditions: luminescence, 24 h, higher = more signal, called active from +8 up or from −8 down;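 further: HEK293 cells carrying a splicing-competent luciferase reporter gene; test concentration not given here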
[5] = target: Fibroblast growth factor 10 (Homo sapiens) (UniProt O15520); assay: FGF10 binders on small-molecule microarrays, primary screen, biochemical, small-molecule microarray, 635 nm fluorescence (AID 1102); conditions: FGF10 binding, fluorescence 635 nm, higher = more signal
[6] = test system: glycogen synthase kinase-3 (GSK3A per assay name; protocol says GSK3B); assay: GSK3 binders on small-molecule microarrays, primary screen, biochemical, small-molecule microarray, 635 nm fluorescence, GSK3A (AID 1103); conditions: small-molecule microarray binding, fluorescence 635 nm; higher = more signal; further: the record names both GSK3A and GSK3B
[7] = target: Epidermal growth factor receptor (Homo sapiens) (UniProt P00533); assay: EGFR binders on small-molecule microarrays, primary screen, biochemical, small-molecule microarray, 635 nm fluorescence (AID 1104); conditions: EGFR binding, higher = more signal;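 further: score merges 667 nm emission intensity with spot signal to noise over triplicate slides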
[8] = target: Follistatin-related protein 3 (Homo sapiens) (UniProt O95633); assay: FSTL3 binders on small-molecule microarrays, primary screen, biochemical, small-molecule microarray, 635 nm fluorescence (AID 1105); conditions: FSTL3 binding, higher = more signal;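 further: score merges emission near 667 nm and signal to noise per printed spot across three slides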
[9] = target: Dickkopf-related protein 1 (Homo sapiens) (UniProt O94907); assay: DKK1 binders on small-molecule microarrays, primary screen, biochemical, small-molecule microarray, 635 nm fluorescence scan (AID 1106); conditions: DKK1 binding, higher = more signal;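 further: score merges emission near 667 nm with signal to noise over three replicate slides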
[10] = test system: Inhibin beta A chain (activin A); assay: INHBA (activin A) binders on microarrays, primary screen, biochemical, small-molecule microarray, 635 nm fluorescence scan (AID 1107); conditions: small-molecule microarray binding, higher = more signal;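 further: mouse activin A protein probed at 4.33 µg/mL on printed slides; score merges bound-protein fluorescence near 667 nm with spot signal-to-noise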
[11] = test system: Human papillomavirus type 1a protein E7 (residues 44-93); assay: HPV1a E7 fragment binders on microarrays, primary screen, biochemical, small-molecule microarray, residues 44-93, 635 nm fluorescence (AID 1108); conditions: small-molecule microarray binding, fluorescence 635 nm; higher = more signal;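 further: E7 fragment applied at 1 µg/mL in TBST for 1 h at 4 C; score combines spot fluorescence with its signal to noise ratio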
[12] = modulators of HCV replicon luciferase signal, primary screen, HCV replication inhibitor project, Huh7 cells, luciferase reporter (AID 1109); conditions: 48 h, higher = more signal;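 further: huh7 hepatoma cells harbouring a luciferase neomycin HCV replicon reporter; luciferase luminescence as measure of HCV replicon replication; test concentration not given here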
[13] = target: Left-right determination factor 2 (Homo sapiens) (UniProt O00292); assay: LEFTY2 binders on small-molecule microarrays, primary screen, biochemical, small-molecule microarray, 635 nm fluorescence scan (AID 1110); conditions: LEFTY2 binding, higher = more signal
[14] = target: Calmodulin-1 (Homo sapiens) (UniProt P0DP23); assay: CALM1 binders on microarrays, EGTA buffer, profiling panel, biochemical, small-molecule microarray, Cy5-labelled CALM1 (AID 1111); conditions: Cy5-CALM1 binding fluorescence, higher = more signal;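 further: labelled calmodulin applied in Tris saline Tween buffer holding calcium plus EGTA and DTT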
[15] = target: Calmodulin-1 (Homo sapiens) (UniProt P0DP23); assay: calcium-bound CALM1 binders on microarrays, profiling panel, artefact control for SMM control-protein annotation, biochemical, small-molecule microarray, Cy5-labelled CALM1, plus calcium (AID 1112); conditions: Cy5-CALM1 binding fluorescence, higher = more signal;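 further: score merges spot fluorescence with signal to noise from triplicate slides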
[16] = small-molecule microarray binders of probe aWnt5a, primary screen, biochemical, biotinylated probe, 635/667 nm fluorescence (AID 1113); conditions: higher = more signal;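 further: score merges 667 nm fluorescence intensity with signal-to-noise per printed feature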
[17] = small-molecule microarray binders of probe aShh, primary screen, biochemical, biotinylated probe, 635/667 nm fluorescence (AID 1114); conditions: higher = more signal;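 further: probe is biotin-labelled aShh protein from a stem cell growth factor screen; measures binding of labelled protein to compounds printed on the slide; score merges feature fluorescence at 667 nm with signal-to-noise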
[18] = small-molecule microarray binders of probe aNog, primary screen, biochemical, biotinylated probe, 635/667 nm fluorescence (AID 1115); conditions: higher = more signal;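 further: probe is biotinylated aNog protein used at 0.15 µg/mL for 1 h at 4 C; z-score combines 667 nm fluorescence of each spot with its signal to noise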
[19] = target: Torsin-1A-interacting protein 1 (Homo sapiens) (UniProt Q5JTV8); assay: LAP1 binders from COS7 cell lysate, primary screen, small-molecule microarray, 635/667 nm fluorescence (AID 1116); conditions: COS7-hLAP1 lysate binding, 635 nm fluorescence, higher = more signal
[20] = target: Alpha-bungarotoxin (Bungarus multicinctus) (UniProt P60615); assay: alpha-bungarotoxin binders on microarray, profiling panel, artefact control for SMM control protein annotation, biochemical, small-molecule microarray, Alexa647 label, 635/667 nm fluorescence (AID 1117); conditions: alpha-BTX-A647 binding fluorescence, higher = more signal
Alpha-bungarotoxin (Bungarus multicinctus), sequence (P60615 whole entry, looked up): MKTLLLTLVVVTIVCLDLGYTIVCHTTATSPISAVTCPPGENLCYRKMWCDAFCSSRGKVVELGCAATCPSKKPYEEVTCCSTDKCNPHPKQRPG

Fibroblast growth factor 10 (Homo sapiens), sequence (O15520 whole entry, looked up): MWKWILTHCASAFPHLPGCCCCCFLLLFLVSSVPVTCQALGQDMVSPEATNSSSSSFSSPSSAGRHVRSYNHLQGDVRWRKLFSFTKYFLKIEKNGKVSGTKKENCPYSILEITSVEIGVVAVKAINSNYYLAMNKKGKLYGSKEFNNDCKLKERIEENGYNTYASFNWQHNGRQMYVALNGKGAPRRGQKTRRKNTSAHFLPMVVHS
Follistatin-related protein 3 (Homo sapiens), sequence (O95633 whole entry, looked up): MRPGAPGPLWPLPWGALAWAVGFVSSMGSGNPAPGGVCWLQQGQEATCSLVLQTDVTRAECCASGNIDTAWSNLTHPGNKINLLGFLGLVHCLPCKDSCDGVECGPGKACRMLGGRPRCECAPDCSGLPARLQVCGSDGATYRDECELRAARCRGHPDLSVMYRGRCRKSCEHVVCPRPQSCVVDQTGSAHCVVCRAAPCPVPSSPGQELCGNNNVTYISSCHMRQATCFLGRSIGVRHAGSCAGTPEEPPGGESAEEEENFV
Dickkopf-related protein 1 (Homo sapiens), sequence (O94907 whole entry, looked up): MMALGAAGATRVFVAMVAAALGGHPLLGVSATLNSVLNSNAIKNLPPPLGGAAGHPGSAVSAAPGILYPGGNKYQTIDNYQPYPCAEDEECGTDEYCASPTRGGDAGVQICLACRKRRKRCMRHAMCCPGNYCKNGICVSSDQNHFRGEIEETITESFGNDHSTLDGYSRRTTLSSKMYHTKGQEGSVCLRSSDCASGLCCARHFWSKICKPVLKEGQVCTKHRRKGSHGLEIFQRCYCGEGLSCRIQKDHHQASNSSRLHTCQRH
Left-right determination factor 2 (Homo sapiens), sequence (O00292 whole entry, looked up): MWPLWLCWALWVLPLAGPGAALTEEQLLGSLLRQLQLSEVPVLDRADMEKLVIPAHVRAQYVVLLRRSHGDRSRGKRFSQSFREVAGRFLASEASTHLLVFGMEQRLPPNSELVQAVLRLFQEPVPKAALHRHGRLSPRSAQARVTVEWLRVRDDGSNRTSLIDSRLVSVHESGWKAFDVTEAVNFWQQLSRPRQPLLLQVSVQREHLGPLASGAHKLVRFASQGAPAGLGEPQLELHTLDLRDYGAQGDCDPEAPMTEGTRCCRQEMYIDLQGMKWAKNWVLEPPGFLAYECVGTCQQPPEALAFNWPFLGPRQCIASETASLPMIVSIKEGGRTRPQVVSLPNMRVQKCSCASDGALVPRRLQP
Torsin-1A-interacting protein 1 (Homo sapiens), sequence (Q5JTV8 whole entry, looked up): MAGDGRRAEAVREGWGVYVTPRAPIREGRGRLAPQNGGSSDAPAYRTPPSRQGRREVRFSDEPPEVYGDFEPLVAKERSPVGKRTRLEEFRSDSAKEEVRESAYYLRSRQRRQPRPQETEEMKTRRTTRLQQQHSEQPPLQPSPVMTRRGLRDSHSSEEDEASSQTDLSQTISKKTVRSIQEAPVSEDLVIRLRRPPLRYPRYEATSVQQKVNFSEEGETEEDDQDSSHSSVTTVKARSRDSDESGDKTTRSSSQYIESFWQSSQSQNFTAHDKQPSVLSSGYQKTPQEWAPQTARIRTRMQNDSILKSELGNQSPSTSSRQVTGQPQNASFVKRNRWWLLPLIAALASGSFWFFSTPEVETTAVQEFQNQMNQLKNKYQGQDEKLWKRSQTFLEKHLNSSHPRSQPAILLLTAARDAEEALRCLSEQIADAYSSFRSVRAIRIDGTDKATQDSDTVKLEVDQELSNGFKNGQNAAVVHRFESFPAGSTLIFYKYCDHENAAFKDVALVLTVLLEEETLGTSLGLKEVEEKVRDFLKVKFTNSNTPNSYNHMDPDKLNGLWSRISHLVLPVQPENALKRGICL
Epidermal growth factor receptor (Homo sapiens), sequence (P00533 whole entry, looked up): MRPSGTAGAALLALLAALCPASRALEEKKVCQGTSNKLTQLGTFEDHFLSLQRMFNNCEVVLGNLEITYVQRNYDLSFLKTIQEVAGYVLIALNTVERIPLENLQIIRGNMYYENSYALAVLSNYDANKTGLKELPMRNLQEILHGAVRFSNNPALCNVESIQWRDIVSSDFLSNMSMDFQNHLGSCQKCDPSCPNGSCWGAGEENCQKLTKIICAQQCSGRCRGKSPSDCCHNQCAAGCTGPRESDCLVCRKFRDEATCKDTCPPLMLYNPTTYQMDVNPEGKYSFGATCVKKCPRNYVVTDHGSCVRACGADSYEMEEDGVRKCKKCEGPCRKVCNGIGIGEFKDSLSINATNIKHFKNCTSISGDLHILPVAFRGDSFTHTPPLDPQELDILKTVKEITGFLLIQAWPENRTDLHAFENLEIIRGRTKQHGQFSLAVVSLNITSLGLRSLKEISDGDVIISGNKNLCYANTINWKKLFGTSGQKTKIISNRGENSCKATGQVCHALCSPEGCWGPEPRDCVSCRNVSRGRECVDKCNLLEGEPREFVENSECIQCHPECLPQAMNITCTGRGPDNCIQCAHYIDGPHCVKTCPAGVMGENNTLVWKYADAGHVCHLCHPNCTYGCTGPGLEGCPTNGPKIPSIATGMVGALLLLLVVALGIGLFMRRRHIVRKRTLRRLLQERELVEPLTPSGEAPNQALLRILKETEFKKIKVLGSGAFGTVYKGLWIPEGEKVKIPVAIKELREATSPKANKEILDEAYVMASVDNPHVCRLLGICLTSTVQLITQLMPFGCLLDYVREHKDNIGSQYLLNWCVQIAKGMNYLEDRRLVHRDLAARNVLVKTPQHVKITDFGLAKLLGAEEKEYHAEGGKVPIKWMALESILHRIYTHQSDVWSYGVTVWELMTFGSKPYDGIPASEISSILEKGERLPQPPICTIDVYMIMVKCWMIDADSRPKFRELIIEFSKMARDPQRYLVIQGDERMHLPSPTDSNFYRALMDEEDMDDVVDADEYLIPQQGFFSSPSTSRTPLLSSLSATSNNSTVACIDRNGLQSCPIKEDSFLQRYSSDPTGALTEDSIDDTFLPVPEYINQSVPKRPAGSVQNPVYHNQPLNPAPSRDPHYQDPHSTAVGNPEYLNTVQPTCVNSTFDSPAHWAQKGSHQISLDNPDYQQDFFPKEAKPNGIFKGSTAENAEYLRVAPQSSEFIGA

Row | Structure (SMILES) | composite z-score [1] | composite z-score [2] | composite z-score [3] | z-score [4] | composite z-score [5] | composite z-score [6] | composite z-score [7] | composite z-score [8] | composite z-score [9] | composite z-score [10] | composite z-score [11] | z-score [12] | composite z-score [13] | composite z-score [14] | composite z-score [15] | composite z-score [16] | composite z-score [17] | composite z-score [18] | composite z-score [19] | composite z-score [20]
1 | CC(C)CCN1CCc2nc(-c3ccccc3)c3c(c2C1)CO[C@@H](C)C3 | -0.0208 | 0.233 | -0.148 | 0.109 (inactive) | 0.476 | 0.77 | 0.516 | 0.579 | 0.689 | 0.55 | 1.35 | -0.952 | 0.457 | -0.083 | -0.399 | -0.0944 | -0.138 | -0.036 | 0.565 | 0.416
2 | C=CCN(CCCCC)C(=O)C(c1cccs1)N(C(=O)/C=C\C(=O)O)c1ccc(CCO)cc1 (stereo not given) | 0.274 and 0.158 | -0.273 and -0.247 | 0.748 and 0.789 | 0.748 (inactive) and 0.709 (inactive) | -1.8 and -1.08 | -1.01 and -0.785 | -1.79 and -1.62 | -1.87 and -1.55 | -2.83 and -1.55 | -2.66 and -1.26 | 0.0979 and -0.457 | -0.779 and -0.741 | -3.06 and -2.73 | -0.783 and -0.531 | 0.0708 and 0.542 | -0.284 and -0.211 | 0.289 and -0.154 | -0.23 and -0.241 | -0.755 and -0.0484 | -0.89 and -0.874
3 | CN1C(=O)C2CC=C([C@H]3Oc4ccccc4S(=O)(=O)N4CCC[C@@H]34)CC2C1=O (stereo not given in full) | 0.149 and 0.302 | -0.226 and -0.273 | -0.344 and -0.424 | 0.776 (inactive) and 0.117 (inactive) | -0.575 and -0.066 | -0.913 and -0.794 | -0.297 and -0.148 | -0.837 and -0.641 | 0.0379 and 0.305 | 0.315 and 0.808 | -1.21 and -1.99 | -0.539 and -0.95 | -0.356 and 0.11 | -0.931 and -0.686 | -0.803 and -0.798 | -0.1 and -0.0125 | -0.0553 and -0.0146 | -0.172 and -0.324 | 0.0203 and 0.0568 | 0.0847 and -0.814
4 | CC(C)[Si]1(C(C)C)OCc2cc(C3CC3)nc(CCc3ccccc3)c21 | -0.534 and -0.371 | 0.0295 and -0.146 | 0.221 and -0.262 | -0.383 (inactive) and 0.693 (inactive) | -0.348 and 0.0251 | -0.897 and 0.178 | 0.105 and 0.15 | -0.238 and 0.195 | -0.293 and 0.135 | 0.768 and 0.242 | -0.789 and 0.192 | -0.745 and -0.958 | 0.045 and 0.273 | 0.154 and -0.425 | -0.253 and -0.002 | -0.15 and -0.0512 | -0.181 and -0.221 | 0.0732 and -0.0554 | -0.527 and 0.362 | 0.0536 and -0.448
5 | CCCNC(=O)OC[C@H]1O[C@H](CCON=C(C)CCC(=O)OC[C@H]2O[C@H](C#Cc3ccccc3)C=C[C@@H]2Oc2ccc(C)cc2)C=C[C@@H]1Oc1ccc(OC)cc1 | 0.352 | -0.193 | -0.148 | -0.301 (inactive) | -0.397 | -0.952 | -0.501 | -0.637 | -0.121 | 0.711 | -1.27 | -0.564 | 0.272 | -0.309 | -0.465 | -0.258 | -0.174 | -0.332 | -0.492 | 0.0642
